Experimental data: publication PMC5540273 (PLoS ONE, 2017)

Tested on: T1, DRAK2
T1 construct: gene STK17B
Conditions: concentration: 1 μM, replicates: in singlicate; n = 1
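Note: KINOMEscan kinase panel screen.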

In order of rising “%Inh” value:
1. CCn1c(-c2ccoc2)nc2cnccc21 [SB-733887]  0%
2. O=c1cc(N2CCOCC2)nc2n(Cc3ccc(F)c(Cl)c3)ccn12 [GSK2297099]  0%
3. Cl.NS(=O)(=O)c1cccc(Nc2cc(-c3ccc(F)cc3)n[nH]2)c1 [GW824645]  0%
4. COc1cc(Nc2nccc(N3CCC(NC(=O)C4COc5ccccc5O4)C3)n2)cc(OC)c1OC (stereo not drawn) [GSK1379761]  0%
5. COC(=O)c1c(-c2ccccc2)c2cc(Br)ccc2c(=O)n1Cc1ccc(NC(=O)CCC(=O)O)cc1  0%
6. CN1C(=O)C(Nc2cc(Cl)c(O)c(Cl)c2)=C(c2ccc(Cl)cc2)C1=O [SB-404321]  0%
7. CCC(=O)c1c(-c2ccccc2)c2cc(Cl)ccc2c(=O)n1Cc1cc(S(C)(=O)=O)n(CC(N)=O)n1  0%
8. Nc1ncnc2c1ncn2-c1ccc(Cl)cc1 [AH2635]  0%
9. O=C(NCc1cccs1)c1cc(C(=O)c2c(Cl)cccc2Cl)c[nH]1 [GW823670]  0%
10. CCn1c(-c2nonc2N)nc2ccccc21 [SB-693162/GW549034]  0%
11. O=C(NCCNc1ccnc(Nc2ccc(F)cc2)n1)Nc1ccc2c(c1)OCO2 [GSK1379882]  0%
12. O=C(Nc1ccc2c(c1)OCO2)NC1CCN(c2ccnc(NCc3ccc(F)cc3)n2)CC1 [GSK1379859]  0%
13. Nc1ncnc2c1ncn2-c1cccc(F)c1 [SKF-97560]  0%
14. COc1ccc(-c2cc3c(C)nc(N)nc3n([C@H]3CC[C@H](O)CC3)c2=O)cn1  0%
15. COc1ccc(CNC(=O)NC2CCN(c3ccnc(Nc4ccc(F)cc4)n3)C2)cc1 (stereo not drawn) [GSK1379706]  0%
16. Nc1ncnc2c1ncn2-c1cccc2ccccc12 [SKF-97184]  0%
17. COc1cccc(C2=C(N(C)c3ccccc3)C(=O)NC2=O)c1 [SB-334865]  0%
18. Nc1nc(N)c2nc(-c3ccccc3)[nH]c2n1 [SKF-12778]  0%
19. Nc1n[nH]c2nnc(-c3ccccc3)c(-c3ccccc3)c12 [GW554060]  0%
20. Nc1nccc2scc(-c3ccc4c(c3)CCN4C(=O)Cc3ccccc3)c12 [GSK2576924]  0%
21. Cc1cccc(-c2cc(-c3c[nH]nc3-c3ccccn3)ccn2)c1 [GW679395]  0%
22. Cc1ccc(-c2ccc3c(ccc4sc5c(c43)NC[C@@H](C)N=C5N(C)C)n2)cn1  0%
23. CCCC(=O)Nc1n[nH]c2ncc(-c3cccc4ccccc34)cc12 [SB-642057]  0%
24. COc1cc2ncn(-c3cc(OCCCc4ccccc4)c(C(N)=O)s3)c2cc1OC [GSK205189]  0%
25. Cc1cc(Nc2nc(-c3cccc(C)n3)nc3ccccc23)ccn1 [GW872411]  0%
26. O=C(Nc1n[nH]c2nc(-c3ccccc3)c(Cl)cc12)C1CC1 [SB-734909]  0%
27. CN1C(=O)C(Nc2ccccc2)=C(c2ccccc2)C1=O [SB-300079]  0%
28. CCC(=O)c1c(-c2ccccc2)c2cc(Cl)ccc2c(=O)n1Cc1ccc(C(=O)O)cc1  2%
29. Cc1cccc(-c2nc(Nc3ccc4c(cnn4C)c3)c3ccccc3n2)n1 [GW876731]  3%
30. Nc1nc(-c2ccccc2F)c(-c2ccnc3ccccc23)s1 [GW560459]  3%
31. COc1ccc(Nc2nccc(N3CCC(NS(=O)(=O)c4ccc(NC(C)=O)cc4)C3)n2)cc1 (stereo not drawn) [GSK1379729]  4%
32. COc1cc2ncn(-c3cc(OCc4ccncc4Br)c(C(N)=O)s3)c2cc1OC [GW854278]  5%
33. CCCNC(=O)Nc1ccc(Oc2ncnc3ccn(C)c23)cc1  12%
34. COc1ccc(-c2cc3c(C)nc(N)nc3n([C@H]3CC[C@H](OCCO)CC3)c2=O)cn1  14%
35. COc1cc2ncn(-c3cc(OCc4ccc(S(C)(=O)=O)cc4)c(C(N)=O)s3)c2cc1OC [GW869979]  23%
36. COc1cc2nccc(Nc3cccc(Oc4ccccc4)c3)c2cc1OC.Cl [GW284543]  26%
